Screens as filed in PubChem.
HT1080 IDH1KD tx: qHTS for induction of synthetic lethality in tumor cells producing 2HG: qHTS for the HT-1080-IDH1KD cell line | HT-1080 IDH1 knockdown viability, ATP luminescence, 48 h | Potency, µM (doses to about 46.1 µM), without a hit: at the top dose activity, negative = toxicity, usual class: cytotoxic | 2% of 360,000 active | AID 686971, 2013;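 also: potency is read from the fitted curve at half-maximal effect; 0% = DMSO wells and -100% = cell-free medium wells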
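CellTiter-Glo luminescence after 48 h compound exposure at 37 degrees C of IDH1-knockdown HT-1080 cells in 5% FBS RPMI. %Activity scaled between DMSO wells and cell-free media wells, with curves fitted and assigned curve classes.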
ELG1 DNA repair: qHTS screen for small molecules that inhibit ELG1-dependent DNA repair in human embryonic kidney (HEK293T) cells expressing luciferase-tagged ELG1 | HEK293T ELG1-luciferase reporter, luminescence, 16 h; DNA damage induced by 5-fluorouridine | Potency, µM (series often up to 46.1 µM), without a hit: at the top dose activity change, negative = inhibition, most hits filed as inhibitors | 2.3% of 330,000 active; also: potency is read from the fitted curve at half-maximal effect; nearly all actives have a fitted effect of over 55% in size
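Overnight (16 hr) co-exposure of 2,000 cells/well to 5-fluorouridine and compound at 37 °C preceded detection. Luciferase was quantified via ONE-Glo luminescence; loss of signal denotes inhibition.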
IL1B secr inh: qHTS for Inhibitors of Inflammasome Signaling: IL-1-beta AlphaLISA Primary Screen. THP-1 LPS/ATP IL-1B secretion, AlphaLISA, 16 h; hits give low values. activity change, % at 57.5 µM. 4.7% of 360,000 active. AID 743279, 2014; in the data active = activity change below about -50%; inconclusive = mostly about -30% to -49%
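THP-1 cells pretreated 1 hr with compounds (up to 57.5 uM final), then stimulated with LPS (250 ng/mL final) plus ATP (1.25 mM final); secreted IL-1B measured by AlphaLISA after 16 hr, decreased signal indicating inhibition.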
HT1080NT lethal: qHTS for induction of synthetic lethality in tumor cells producing 2HG: qHTS for the HT-1080-NT fibrosarcoma cell line; AID 686970, 2013; HT-1080-NT fibrosarcoma viability, CellTiter-Glo ATP luminescence, 48 h; Potency, µM (series often up to 46.1 µM), without a hit: at the top dose activity, negative = less viability, actives largely listed as cytotoxic; 1.6% of 360,000 active;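 also: NT is the 2HG producing partner of a matched IDH1 knockdown line; potency is read from the fitted curve at half-maximal effect; 0% = DMSO-treated cells and -100% = media-only wells without cells; nearly all actives have a fitted effect of over 55% in size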
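Toxicity toward the 2HG-producing NT line was scored as %Activity, normalised to DMSO and no-cell wells, from CellTiter-Glo luminescence after 48 hours' treatment.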
DT40 TDP1 CPT: qHTS for Inhibitors of human tyrosyl-DNA phosphodiesterase 1 (TDP1): qHTS in cells in presence of CPT. chicken DT40 Tdp1-/-;hTDP1 cells + 20 nM CPT, ATP luminescence, 48 h. Potency, µM (top dose mostly 46.2 µM), inactives show top-dose activity change, negative = growth inhibition, actives largely listed as inhibitors. 12% of 420,000 active. AID 686979, 2013; also: potency is read from the fitted curve at half-maximal effect; nearly all actives have a fitted effect of over 55% in size
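Chicken DT40 Tdp1-/- cells stably complemented with human TDP1 were seeded at 400 cells/well in medium containing 20 nM camptothecin, exposed to pin-transferred compounds, and grown at 37 °C for at least 48 hr. Viability was read as ATP luminescence.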
DT40 TDP1 no CPT: qHTS for Inhibitors of human tyrosyl-DNA phosphodiesterase 1 (TDP1): qHTS in cells in absence of CPT | DT40 Tdp1-/- hTDP1 cells, no CPT, ATP luminescence, 48 h | Potency, µM (doses to about 46.2 µM), for inactives: at the highest dose activity change, negative = growth inhibition, usual class: inhibitors | 15% of 420,000 active; also: potency is read from the fitted curve at half-maximal effect; nearly all actives have a fitted effect of over 55% in size
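Growth kinetics read by CellTiter-Glo luminescence after ≥48 hr at 37 °C. Cells: DT40 Tdp1-/- stably carrying human TDP1, 400 per well, compound exposure in the absence of CPT (DMSO vehicle).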
* = called active by the depositor; i = inactive; ? = inconclusive; . = no result given; [ ] = remark or other dose. Rows were chosen to be rich in hits. Some 19% of all compounds tested hit in one or more screens of this group. Unless noted, calls follow the shape of the dose curve; as a rule, active = well fitted curve in the direction sought with a large enough effect; inconclusive = small, poorly fitted or top-dose-only effect, or another doubt; inactive = no such curve, though single readings can be large; an effect the other way counts as inactive or inconclusive. Unless noted, % is scaled to controls: 0 for no effect and ±100 for the full control effect.

SMILES	HT1080 IDH1KD tx	ELG1 DNA repair	IL1B secr inh	HT1080NT lethal	DT40 TDP1 CPT	DT40 TDP1 no CPT
Cc1ccc2occ(CN3CCOc4ccc(C(C)(O)COc5ccccc5)cc4C3)c(=O)c2c1 (stereo not drawn)	.	.	.	.	4%[9.04 µM]	?
CCOC(=O)c1cc2c(ccn2C)n1CC(=O)N(Cc1ccccc1)c1ccc(F)cc1	-2%	-31%	8	-23%	-27%	-2%
CCCC(=O)Nc1cc(S(=O)(=O)N2CCOCC2)ccc1N1CCCCC1	0%	-11%	11	3%	-29%	?
CCN(c1ccc2c(c1)OCO2)S(=O)(=O)c1cc(Br)cc2c1N(C(C)=O)CC2	?	-16%	43	-19%	?	?
COc1ccccc1N1CCN(C2CCCCC2NS(=O)(=O)c2ccccc2)CC1 (stereo not drawn)	-6%	-6%	-27	-2%	21µM*	16µM*
Cc1ccccc1Cn1c(=O)n(CCCCC(=O)NCc2ccccc2Cl)c(=O)c2ccccc21	.	.	.	.	-11%	?
Nc1nc(CCl)nc(N(c2ccccc2)c2ccccc2)n1	2.9µM*	?	-102*	?	?	?
CC(I)CCC(C)[n+]1cccc(I)c1 (stereo not drawn)	.	.	.	.	15%	4%
CCOC(=O)c1ccc(-c2ccc(/C=N/NC(=O)c3cncc(Br)c3)o2)cc1	13%	?	11	13%	?	23µM*
COc1ccc(Nc2nc3[nH]c(=O)cc(O)c3s2)cc1	2%	12%	-13	-10%	12µM*	18µM*
Fc1cccc(Cc2c(-c3ccco3)nc3c4ccccc4ccn23)c1	?	.	-3	?	6.5µM*	6.5µM*
O=C(N/C(=C/c1ccc(F)cc1)C(=O)N1CCCC1)c1ccccc1	9%	8%	24	-1%	1%	-15%
Cc1ccccc1OCc1nc2ccccc2c(=O)n1/N=C/c1c[nH]c2ccccc12	?	?	9	?	-68%	-101%
Cc1cccc(C)c1NC(=O)C1C(c2ccc3c(c2)OCO3)=Nc2ccccc2N1C(=O)c1cccc(C(F)(F)F)c1 (stereo not drawn)	-3%	.	-57*	-15%	7.3µM*	7.3µM*
CCOc1ccc(CNCc2ccccc2Cl)cc1	-18%	?	?	-71%	16µM*	?
CCN(CC)c1ccc(Nc2nc(N3CCOCC3)c3ccccc3n2)cc1	?	?	-111*	11µM*	4.6µM*	3.3µM*
O=C(OCCN1C(=O)c2ccccc2C1=O)c1cc(S(=O)(=O)N2CCOCC2)ccc1Cl	-1%	-9%	-17	1%	9%	3%
O=C(COC(=O)Cc1ccc(Cl)cc1)Nc1cc(S(=O)(=O)N2CCOCC2)ccc1N1CCCC1	13%	-4%	0	12%	-3%	-28%
CSc1cccc(NC(=O)CCCOc2ccc(Cl)cc2C)c1	?	0%	-9	?	18µM*	?
Cc1c(C(=O)OCc2ccccc2)[nH]c2c1C(=O)CC(c1ccc(Cl)cc1)C2 (stereo not drawn)	.	.	.	.	18µM*	15µM*
O=C(NCc1cccc(C(F)(F)F)c1)C1CC(c2c(Cl)cccc2Cl)=NO1 (stereo not drawn)	?	-12%	15	?	16µM*	16µM*
Nc1ncnc2nc(SCC(=O)Nc3cccc(C(F)(F)F)c3)[nH]c12	-12%	0%	21	-2%	-14%	-6%
Cc1c(Cl)cccc1NC(=S)NCc1ccco1	-1%	?	16	?	-30%	-27%
Cc1ccc(S(=O)(=O)N2CCN(S(=O)(=O)N(C)C)CC2)c(C)c1	3%	-23%	14	7%	-8%	-22%
CS(=O)(=O)c1ccc(NC(=O)c2cccc(S(=O)(=O)N3CCN(Cc4ccccc4)CC3)c2)cc1	-2%	?	-13	-3%	?	?
SMILES	HT1080 IDH1KD tx	ELG1 DNA repair	IL1B secr inh	HT1080NT lethal	DT40 TDP1 CPT	DT40 TDP1 no CPT
CCC(C)N1CC(O)=C(c2nc3ccccc3[nH]2)C1=N (stereo not drawn)	-21%	?	?	4%	23µM*	?
Cc1ccc(-n2nc3c(N4CCC(C(=O)NCc5cccc(F)c5)CC4)nnc(C)c3c2C)cc1	?	16µM*	?	?	?	18µM*
CCCCCCCCCCCCCC(=O)OCC(COP(=O)([O-])OCC[N+](C)(C)C)OC(=O)CCCCCCCCCCCCC (stereo not drawn)	.	.	.	.	5%	0%
N/C(=N\c1nc2ccccc2o1)NC(=O)c1ccc(F)cc1	?	?	-1	?	13µM*	13µM*
COc1ccc(C2/C=C\CN(C(=O)C3CC3)CC(=O)N2Cc2ccc(F)cc2)cc1 (stereo not drawn)	2%	13%	13	3%	-3%	-19%
CC(C)(C)c1ccc(S(=O)(=O)N2CCC(CO)(CC3CCCCO3)CC2)cc1 (stereo not drawn)	-17%	-12%	-72*	-28%	?	?
COc1cc2c(cc1OC)CN(C(=O)c1cccs1)CC2	27%	5%	?	16%	-10%	?
Cc1cccc(NC(=O)c2ccc([N+](=O)[O-])o2)c1C	18µM*	7%	-89*	23µM*	?	?
CN(CC(=O)Nc1ccc(F)cc1)C(=O)c1cccc(S(=O)(=O)N2CCN(c3ccccc3)CC2)c1	-14%	-23%	i	-1%	16µM*	21µM*
O=C(c1ccc(-n2cncn2)c2ccoc12)N1CCOCC1	28%	.	14	9%	1%	-9%
CCCCc1ccc(NC(=O)CSc2nc(=O)n(CCN(C)C)c3c2CCC3)cc1	15µM*	10%	-72*	21µM*	?	?
COc1ccc(-c2oc(=O)c3cc(OC)c(OC)cc3c2C(F)(F)F)cc1	18%	-22%	7	7%	-4%	-19%
COc1ccccc1CCNC(=O)c1cnn2c(C(F)F)cc(C)nc12	6%	-6%	-2	-1%	21µM*	23µM*
CCOc1ccccc1N1CC(C(=O)Nc2cc(S(C)(=O)=O)ccc2Cl)CC1=O (stereo not drawn)	0%	-28%	3	0%	-2%	-1%
CCOC(=O)c1ccccc1NC(=O)CN1C(=O)CCS(=O)(=O)c2ccccc21	6%	7%	-6	-6%	23µM*	21µM*
COc1ccc(NC(=O)C2CCCN2S(=O)(=O)c2ccc(Cl)cc2)cc1 (stereo not drawn)	0%	7%	12	8%	-12%	?
